# From PubChem BioAssay (Tox21)
# Values joined by “and” are separate entries in the source; they are usually repeats but may differ in a detail not shown here. Equal values may be shown once. Where a structure was tested more than once in an assay, its records may differ in their call. Active and inactive are the calls of the source. A call without a number means that no potency is given here. Unless noted, calls follow the shape of the dose curve; as a rule, active = well fitted curve in the direction sought with a large enough effect in the repeat runs; inconclusive = weak or mixed curves; inactive = no such curve, though single readings can be large; an effect the other way counts as inactive or inconclusive.
# Columns and labels:
# [1] = qHTS assay to identify small molecule antagonists of the thyroid receptor (TR) signaling pathway - cell viability counter screen (AID 743064); also: nearly all actives have a fitted effect of over 50% in size; also: potency is read from the fitted curve at half-maximal effect
# Outline: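 Same-well viability check: GH3.TRE-Luc cells stimulated with 1 nM T3 alongside test compound for 23.5 h, followed by CellTiter-Fluor fluorescence.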
# [2] = tested on: thyroid hormone receptor (rat, GH3 cells); assay: qHTS assay to identify small molecule agonists of the thyroid receptor (TR) signaling pathway (AID 743066; calls by dose curve)
# [3] = target: Estrogen receptor (Homo sapiens) (UniProt P03372); assay: qHTS assay to identify small molecule antagonists of the estrogen receptor alpha (ER-alpha) signaling pathway (AID 743069; active = well fitted curve in the direction sought with a large enough effect in the signal ratio in the repeat runs, not every such curve was filed as active; inconclusive = weak or mixed curves, or effect the other way; inactive = no such curve, though single readings can be large or run the other way; the % refers to the signal ratio; also: potency is read from the fitted curve at half-maximal effect)
# Sequence of Estrogen receptor (Homo sapiens) (P03372 whole entry, looked up): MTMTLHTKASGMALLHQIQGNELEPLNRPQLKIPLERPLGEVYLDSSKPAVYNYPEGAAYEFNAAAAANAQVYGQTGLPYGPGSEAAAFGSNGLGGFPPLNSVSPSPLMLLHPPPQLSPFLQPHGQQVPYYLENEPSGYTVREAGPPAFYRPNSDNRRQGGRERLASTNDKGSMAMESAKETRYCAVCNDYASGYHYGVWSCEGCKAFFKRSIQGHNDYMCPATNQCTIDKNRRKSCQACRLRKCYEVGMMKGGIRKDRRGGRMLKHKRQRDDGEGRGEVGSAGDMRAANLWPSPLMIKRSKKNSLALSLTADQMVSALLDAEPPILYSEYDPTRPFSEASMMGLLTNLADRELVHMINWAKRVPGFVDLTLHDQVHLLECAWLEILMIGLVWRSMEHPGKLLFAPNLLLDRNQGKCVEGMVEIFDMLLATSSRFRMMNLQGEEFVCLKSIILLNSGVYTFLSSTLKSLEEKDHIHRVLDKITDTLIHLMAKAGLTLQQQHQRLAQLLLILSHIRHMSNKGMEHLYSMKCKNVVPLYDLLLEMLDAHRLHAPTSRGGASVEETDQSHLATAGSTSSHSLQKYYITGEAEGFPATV
# Outline: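 Antagonist mode: compounds in DMSO were co-added with 17beta-estradiol to ER-alpha-bla HEK293 cells (2% charcoal-stripped serum) and left 18 h at 37C. Reporter inhibition was measured as FRET fluorescence after 2 h LiveBLAzer substrate at room temperature.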
# [4] = qHTS assay to identify small molecule antagonists of the estrogen receptor alpha (ER-alpha) signaling pathway - cell viability counter screen (AID 743074; calls by dose curve;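 also: HEK293 cells carrying ER-alpha-UAS-bla reporter stimulated with 17beta-estradiol; nearly all actives have a fitted effect of over 45% in size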)
# [5] = target: Estrogen receptor (Homo sapiens) (UniProt P03372); assay: qHTS assay to identify small molecule agonists of the estrogen receptor alpha (ER-alpha) signaling pathway (AID 743075; calls by dose curve;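 also: HEK293 GripTite cells with ER-alpha and UAS-driven beta-lactamase reporter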)
# [6] = target: Estrogen receptor (Homo sapiens) (UniProt P03372); assay: qHTS assay to identify small molecule agonists of the estrogen receptor alpha (ER-alpha) signaling pathway using the BG1 cell line (AID 743079); conditions: BG1Luc4E2 cells, ERE-luciferase agonist, 22 h; activation: at 70.3 µM (top of the series); also: nearly all actives have a fitted effect of over 20% in size; also: potency is read from the fitted curve at half-maximal effect
# [7] = qHTS assay to identify small molecule antagonists of the estrogen receptor alpha (ER-alpha) signaling pathway using the BG1 cell line (AID 743080; calls by dose curve;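 also: BG1 cells stimulated with 17beta-estradiol alongside compound; nearly all actives have a fitted effect of over 25% in size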; also: potency is read from the fitted curve at half-maximal effect)
# Outline: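 BG1Luc4E2, endogenous ER-alpha, 4xERE-luc; 5 d charcoal-stripped FBS, phenol red free; 24 h plating; cpd + 17beta-estradiol 21.5 h, 37 C/5% CO2; CellTiter-Fluor viability 30 min, then ONE-Glo luciferase 30 min RT.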
# [8] = qHTS assay to identify small molecule antagonists of the estrogen receptor alpha (ER-alpha) signaling pathway using the BG1 cell line - cell viability counter screen (AID 743081);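 also: compound given together with 17beta-estradiol as the ER stimulus; nearly all actives have a fitted effect of over 45% in size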
# Aromatase (Homo sapiens) = Aromatase (Homo sapiens) (UniProt P11511); assay: qHTS assay to identify aromatase inhibitors (AID 743083); also: nearly all actives have a fitted effect of over 55% in size; also: potency is read from the fitted curve at half-maximal effect
# Sequence of Aromatase (Homo sapiens) (P11511 whole entry, looked up): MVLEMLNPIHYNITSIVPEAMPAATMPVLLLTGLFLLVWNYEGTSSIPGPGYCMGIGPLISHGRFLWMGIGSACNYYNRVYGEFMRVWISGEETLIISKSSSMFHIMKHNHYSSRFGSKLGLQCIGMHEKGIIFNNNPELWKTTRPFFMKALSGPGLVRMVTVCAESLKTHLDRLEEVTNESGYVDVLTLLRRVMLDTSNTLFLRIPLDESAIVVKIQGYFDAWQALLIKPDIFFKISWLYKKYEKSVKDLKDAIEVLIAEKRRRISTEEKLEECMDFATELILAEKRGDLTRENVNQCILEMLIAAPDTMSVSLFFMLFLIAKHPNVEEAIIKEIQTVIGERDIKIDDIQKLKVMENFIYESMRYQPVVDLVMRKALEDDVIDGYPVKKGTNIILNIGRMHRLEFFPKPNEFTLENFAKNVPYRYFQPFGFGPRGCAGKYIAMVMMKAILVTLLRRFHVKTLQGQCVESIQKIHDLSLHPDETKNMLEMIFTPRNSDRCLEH
# [9] = qHTS assay to identify aromatase inhibitors - cell viability counter screen (AID 743084);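 also: cells stimulated with testosterone during compound exposure; nearly all actives have a fitted effect of over 55% in size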; also: potency is read from the fitted curve at half-maximal effect
# [10] = target: Aryl hydrocarbon receptor (Homo sapiens) (UniProt P35869); assay: qHTS assay to identify small molecule that activate the aryl hydrocarbon receptor (AhR) signaling pathway (AID 743085); also: nearly all actives have a fitted effect of over 15% in size; also: potency is read from the fitted curve at half-maximal effect;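 as to activation: HG2L7.5c1 human HepG2 liver cells with stably integrated DRE-driven firefly reporter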
# Sequence of Aryl hydrocarbon receptor (Homo sapiens) (P35869 whole entry, looked up): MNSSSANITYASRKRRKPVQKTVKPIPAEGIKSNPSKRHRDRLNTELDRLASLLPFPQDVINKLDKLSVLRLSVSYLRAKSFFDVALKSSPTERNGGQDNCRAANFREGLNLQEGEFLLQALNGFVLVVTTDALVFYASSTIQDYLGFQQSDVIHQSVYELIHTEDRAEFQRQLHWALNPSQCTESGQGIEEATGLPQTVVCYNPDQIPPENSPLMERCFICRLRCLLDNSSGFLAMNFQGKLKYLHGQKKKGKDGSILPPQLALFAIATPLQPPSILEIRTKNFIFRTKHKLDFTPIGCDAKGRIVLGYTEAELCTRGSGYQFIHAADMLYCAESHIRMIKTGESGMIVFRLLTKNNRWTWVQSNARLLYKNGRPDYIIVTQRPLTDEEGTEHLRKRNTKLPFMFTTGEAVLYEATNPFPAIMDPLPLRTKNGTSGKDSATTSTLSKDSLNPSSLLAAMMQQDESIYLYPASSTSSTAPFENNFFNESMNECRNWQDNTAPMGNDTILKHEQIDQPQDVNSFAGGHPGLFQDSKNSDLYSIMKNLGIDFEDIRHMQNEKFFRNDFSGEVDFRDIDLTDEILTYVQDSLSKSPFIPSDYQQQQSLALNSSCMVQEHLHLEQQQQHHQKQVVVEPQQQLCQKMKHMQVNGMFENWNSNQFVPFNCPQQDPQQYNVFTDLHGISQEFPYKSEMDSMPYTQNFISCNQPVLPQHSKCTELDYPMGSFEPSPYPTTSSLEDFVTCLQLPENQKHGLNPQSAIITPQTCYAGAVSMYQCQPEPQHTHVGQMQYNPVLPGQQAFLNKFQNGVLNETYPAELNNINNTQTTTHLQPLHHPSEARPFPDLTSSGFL
# Outline: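 Reporter assay in engineered HepG2 line HG2L7.5c1, whose plasmid carries twenty dioxin responsive elements upstream of firefly luciferase. Treatment lasted 24 h at 37C; ONE-Glo luminescence gauged induction.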
# [11] = qHTS assay to identify small molecule that activate the aryl hydrocarbon receptor (AhR) signaling pathway - cell viability counter screen (AID 743086); also: nearly all actives have a fitted effect of over 45% in size; also: potency is read from the fitted curve at half-maximal effect
# Outline: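 Cytotoxicity counter screen: CellTiter-Fluor signal (30 min, 37 C) in 4000 HepG2 cells/well carrying the DRE-luciferase reporter, following 24 h compound exposure at 37 C.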
# [12] = target: Peroxisome proliferator-activated receptor gamma (Homo sapiens) (UniProt P37231); assay: qHTS assay to identify small molecule agonists of the peroxisome proliferator-activated receptor gamma (PPARg) signaling pathway (AID 743094; active = well fitted activation curve with a large enough effect in the signal ratio in the repeat runs, not every such curve was filed as active; inconclusive = weak or mixed curves, or effect the other way; inactive = no such curve, though single readings can be large or run the other way; the % refers to the signal ratio)
# Sequence of Peroxisome proliferator-activated receptor gamma (Homo sapiens) (P37231 whole entry, looked up): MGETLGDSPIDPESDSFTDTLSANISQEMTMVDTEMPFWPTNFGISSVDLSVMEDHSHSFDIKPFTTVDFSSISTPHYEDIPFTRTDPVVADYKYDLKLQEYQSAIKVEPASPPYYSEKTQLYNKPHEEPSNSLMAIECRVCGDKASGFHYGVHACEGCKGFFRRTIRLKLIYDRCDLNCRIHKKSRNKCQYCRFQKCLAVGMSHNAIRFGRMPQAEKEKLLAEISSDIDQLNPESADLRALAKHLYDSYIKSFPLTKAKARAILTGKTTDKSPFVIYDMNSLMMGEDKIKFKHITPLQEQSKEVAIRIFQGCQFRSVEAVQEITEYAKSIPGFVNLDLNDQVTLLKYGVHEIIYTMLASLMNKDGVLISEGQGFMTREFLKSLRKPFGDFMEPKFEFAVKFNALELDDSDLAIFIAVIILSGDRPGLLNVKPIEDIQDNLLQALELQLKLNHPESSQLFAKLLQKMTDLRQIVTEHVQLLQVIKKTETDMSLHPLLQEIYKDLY
# Outline: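 Cell-based bla reporter, HEK293H background, PPARg-driven UAS. Pre-incubation 5 h, 37C, 5% CO2. Compound 17 h, 37C. Substrate 1 h RT; fluorescence.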
# [13] = target: Peroxisome proliferator-activated receptor gamma (Homo sapiens) (UniProt P37231); assay: qHTS assay to identify small molecule antagonists of the peroxisome proliferator-activated receptor gamma (PPARg) signaling pathway (AID 743191; calls by dose curve; also: nearly all actives have a fitted effect of over 30% in size; also: potency is read from the fitted curve at half-maximal effect)
# Outline: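 Beta-lactamase reporter under UAS control in HEK293H PPARg-bla cells; compound treatment 17 h at 37C. Read-out: fluorescence intensity after 1 h room-temperature incubation with LiveBLAzer B/G FRET substrate.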
# [14] = qHTS assay to identify small molecule antagonists of the peroxisome proliferator-activated receptor gamma (PPARg) signaling pathway - cell viability counter screen (AID 743194); also: nearly all actives have a fitted effect of over 55% in size; also: potency is read from the fitted curve at half-maximal effect
# Outline: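 Viability was measured as CellTiter-Glo luminescence in GeneBLAzer PPARg UAS-bla HEK293H cells. These cells had been exposed 17 h at 37 C to compounds together with rosiglitazone at 50 nM final, with the beta-lactamase readout taken in the same wells.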
# [15] = qHTS assay for small molecule agonists of the antioxidant response element (ARE) signaling pathway - cell viability counter screen (AID 743203; calls by dose curve; also: nearly all actives have a fitted effect of over 55% in size; also: potency is read from the fitted curve at half-maximal effect)
# Outline: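 Measured in the same wells as the beta-lactamase ARE reporter, this read-out is CellTiter-Glo luminescence from HepG2 ARE-bla cells given compounds for 16 hrs.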
# [16] = qHTS assay for small molecule activators of the heat shock response signaling pathway - cell viability counter screen (AID 743209); also: nearly all actives have a fitted effect of over 50% in size
# Outline: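 Same-well multiplex: after 2.5 h room-temperature incubation with LiveBLAzer B/G substrate and fluorescence reading, CellTiter-Glo reagent was added to HSE-bla HeLa cells that had received compound for 5 h at 37 C; luminescence read after 30 min.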
# [17] = qHTS assay to identify small molecule antagonists of the thyroid receptor (TR) signaling pathway (AID 743065); also: nearly all actives have a fitted effect of over 55% in size; also: potency is read from the fitted curve at half-maximal effect
# Outline: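 Antagonism measured as loss of luciferase signal in GH3 cells stably carrying a TRE-luciferase reporter, co-treated with compound and T3 (1 nM final) for 23.5 h at 37 C. Viability was read in the same well by CellTiter-Fluor.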
# [18] = qHTS assay for small molecule agonists of the antioxidant response element (ARE) signaling pathway (AID 743202; active = well fitted activation curve with a large enough effect in the signal ratio in the repeat runs, not every such curve was filed as active; inconclusive = weak or mixed curves, or effect the other way; inactive = no such curve, though single readings can be large or run the other way; the % refers to the signal ratio; also: potency is read from the fitted curve at half-maximal effect)
# Outline: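 After 16 hours of compound treatment at 37 C, HepG2 cells with a stably integrated ARE-driven beta-lactamase reporter were loaded 2 hours at room temperature with LiveBLAzer B/G FRET substrate and fluorescence intensity measured.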
# [19] = qHTS assay for small molecule activators of the heat shock response signaling pathway (AID 743210; active = well fitted activation curve with a large enough effect in the signal ratio in the repeat runs, with a control signal flat, not every such curve was filed as active; inconclusive = weak or mixed curves; the % refers to the signal ratio)
# Outline: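 Compound exposure lasted 5 h at 37 C in HeLa cells carrying a heat-shock-element-driven beta-lactamase reporter. Read-out: fluorescence intensity after 2.5 h room-temperature loading with LiveBLAzer B/G FRET substrate.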
Compound,Potency [1],outcome [2],Potency [3],Potency [4],Potency [5],Potency [6],Potency [7],Potency [8],Potency (Aromatase (Homo sapiens)),Potency [9],Potency [10],Potency [11],Potency [12],Potency [13],Potency [14],Potency [15],Potency [16],Potency [17],Potency [18],Potency [19]
Cc1ccco1,inactive,inactive,inactive,inactive,inactive,inactive,inactive,inactive,inactive,inactive,inactive,inactive,inactive,inactive,inactive,inactive,inactive,,,
CC(C)C[C@H](NC(=O)[C@H](CCc1ccccc1)NC(=O)CN1CCOCC1)C(=O)N[C@@H](Cc1ccccc1)C(=O)N[C@@H](CC(C)C)C(=O)[C@@]1(C)CO1,0.0422 µM (active),,0.601 µM [inconclusive] (active),,,,0.188 µM (active),inactive,0.0335 µM (active),,inactive,0.0473 µM (active),,,,3.76 µM (active),inactive,0.0298 µM (active),0.0668 µM (active),
C=Cc1ccc(S(=O)(=O)O)cc1,inactive and 9.69 µM (active),inactive,inactive,inactive,inactive,23.7 µM (active) and inactive,inactive,inactive,inactive,inactive,inactive,inactive,inactive,,,,inactive,,,
Cc1c(C)c2c(c(C)c1OC(=O)CCC(=O)OCCO)CC[C@@](C)(CCC[C@H](C)CCC[C@H](C)CCCC(C)C)O2,11.9 µM (active),,9.52 µM [inconclusive] (active),,inactive,inactive,,inactive,,,inactive,,,15 µM (active),33.5 µM (active),inactive,inactive,23.7 µM (active),,inactive
CCC(C)COC(=O)CC(C)C (centres undefined),inactive,inactive,inactive,inactive,inactive,inactive,inactive,inactive,inactive,inactive,inactive,inactive,,inactive,,inactive,inactive,,,inactive
Clc1cc(Cl)nc(Cl)n1,inactive,inactive,,inactive,,,,inactive,inactive,inactive,inactive,inactive,,,49.6 µM (active),,inactive,inactive,,inactive
CN(C)CCC=C1c2ccccc2C=Cc2ccccc21,15 µM (active),,,inactive,inactive,inactive,inactive,inactive,inactive,inactive,inactive,,inactive,,inactive,inactive,inactive,26.6 µM (active),,
C1C[C@@H]2[C@H]3CC[C@H](C3)[C@@H]2C1,inactive,inactive,inactive,inactive,inactive,inactive,inactive,inactive,inactive,inactive,inactive,,inactive,inactive,inactive,inactive,inactive,,inactive,inactive
CC1CC(OC(=O)C(O)c2ccccc2)CC(C)(C)N1C (centres undefined),inactive,inactive,,inactive,,,,inactive,inactive,inactive,inactive,inactive,,,inactive,inactive,inactive,inactive,inactive,inactive
CN1CCCC(CC2c3ccccc3Sc3ccccc32)C1 (centres undefined),9.02 µM (active),,inactive,inactive,inactive,inactive,inactive,inactive,inactive,inactive,inactive,,,10.6 µM (active),16.8 µM (active),,inactive,7.17 µM (active),,inactive
c1cc(N(CC2CO2)CC2CO2)ccc1Cc1ccc(N(CC2CO2)CC2CO2)cc1 (centres undefined),13.7 µM (active),inactive,,inactive,,,,,30.6 µM (active),27.3 µM (active),,54.5 µM (active),,,,,inactive,8.63 µM (active),,
C[C@@H](CN(C)C)CN1c2ccccc2Sc2ccccc21,4.03 µM (active),inactive,inactive,inactive,inactive,inactive,inactive,inactive,inactive,inactive,inactive,inactive,inactive,,,inactive,inactive,,,inactive
COc1ccccc1NC(=O)c1cc2ccccc2cc1O,inactive,inactive,,,inactive,,,,24.3 µM (active),,3.06 µM (active),,inactive,,17.4 µM (active),,,17.2 µM (active),,
CCC(OCCCOC)OC(C)=O (centres undefined),inactive,inactive,,inactive,,,,inactive,inactive,inactive,inactive,inactive,,,inactive,inactive,inactive,inactive,inactive,inactive
